Experimental data from PubChem BioAssay.
The source made the active and inactive calls.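 The calls were made as follows, unless noted: active = inhibition at or above 50% at 10 µM; inactive = inhibition below 50%.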

Key:
[1] = inhibitors of TNFa-induced NFkB p65 translocation, primary screen, imaging, HUVEC, MLSMR starter and 10KST1 sets (AID 438;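 active = inhibition above 20% together with a positive visual image hit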;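 also: compound added about 3h40 before a 20 min TNFalpha stimulation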;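 as to inhibition: signal is the nuclear over cytoplasmic p65 intensity ratio per well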); conditions: HUVEC TNFa-induced p65 nuclear translocation; cell count: measured here: nuclei count (cytotoxicity indicator), at 2.08 µM; inhibition: at 2 µM, stronger effect = higher value, 0% TNFa-plus-vehicle, 100% no-TNFa wells
[2] = inhibitors of mutant huntingtin aggregation, primary screen, imaging, exon1htt(103Q)mCFP cells, high-content imaging (AID 483;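 active = visual image review flags a hit and inhibition of aggregation exceeds 20%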;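 also: compound exposure lasted 3 days before fixation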;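 as to nuclei count: percent of the per-plate median nuclei count of sample wells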); conditions: exon1htt(103Q)mCFP cell line, aggregate imaging, at 2 µM; inhibition of aggregation: stronger effect = higher value; nuclei count: measured here: cell count, toxicity
[3] = inhibitors of E-selectin induction by TNFa, primary screen, imaging, HUVEC, immunofluorescence, MLSMR starter and 10KST1 sets (AID 487;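 active = visually confirmed hit in the image check and inhibition above 20%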;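 as to inhibition: signal is fraction of cell area covered by stained E-selectin grains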;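 as to nuclei count: 100% = median nuclei count of all wells on the same plate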); conditions: HUVEC TNFalpha-induced E-selectin immunofluorescence imaging, at 2 µM; inhibition: stronger effect = higher value; nuclei count: measured here: cell number, toxicity
[4] = biological target: Voltage-gated potassium channel subunit beta-2 (Rattus norvegicus) (UniProt P62483); experiment: KvBeta enzyme negative modulators, primary screen, biochemical, NADPH fluorescence (AID 622;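 active = fluorescence slope higher than the sample average by over 3 SD, cut at about -0.22 in these data, passing the limit was not always enough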;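 also: slope of raw intensity against log time taken from 70 to 1610 s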); conditions: recombinant KvBeta, 4-cyanobenzaldehyde reduction, at 10 µM, stronger effect = higher value
[5] = biological target: Voltage-gated potassium channel subunit beta-2 (Rattus norvegicus) (UniProt P62483); experiment: KvBeta positive modulators, primary screen, biochemical, NADPH fluorescence (AID 623;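 active = NADPH fluorescence slope more negative than the mean of all samples by about 3 SD, 99.7% confidence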;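 also: fluorescence intensity change per second fitted from 20 to 320 s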); conditions: Recombinant KvBeta, NADPH fluorescence decrease slope, 10 min; at 10 µM; stronger effect = lower value
[6] = biological target: Alpha-2C adrenergic receptor (Homo sapiens) (UniProt P18825); experiment: modulators of alpha2C/GIRK thallium flux, primary screen, cell-based, HEK293 alpha2C/GIRK1/2 (AID 624;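 active = fluorescence slope after compound addition differing from the mean of all screened samples at 99.7% confidence, in either direction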;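 also: slope of fluorescence ratio to pre-addition baseline per second over 15 to 24 s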); conditions: thallium flux BTC fluorescence, at 10 µM, actives lie on both sides
[7] = inhibitors of Sendai virus-induced IRF3 signaling, primary screen, TLR/RLR signaling modifier project, cell-based, Sendai virus stimulus, luciferase, 10K MLSCN set (AID 602276); conditions: HEK293 RL24 IRF3 luciferase reporter, at 10 µM, stronger effect = higher value;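 also: firefly luciferase from ISG56 promoter only with Renilla not read in this screen; 0% = Sendai virus plus DMSO and 100% = medium plus DMSO without virus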
[8] = inhibitors of poly I:C-induced TLR3 signaling, primary screen, cell-based, poly I:C stimulus, luciferase, 10K MLSCN set (AID 602277;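 active = inhibition of the reporter signal at or above 50%; inactive = inhibition below 50%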); conditions: HEK293-TLR3 RL24 IRF3 luciferase reporter, at 10 µM, stronger effect = higher value

Voltage-gated potassium channel subunit beta-2 (Rattus norvegicus), sequence (P62483 whole entry, looked up): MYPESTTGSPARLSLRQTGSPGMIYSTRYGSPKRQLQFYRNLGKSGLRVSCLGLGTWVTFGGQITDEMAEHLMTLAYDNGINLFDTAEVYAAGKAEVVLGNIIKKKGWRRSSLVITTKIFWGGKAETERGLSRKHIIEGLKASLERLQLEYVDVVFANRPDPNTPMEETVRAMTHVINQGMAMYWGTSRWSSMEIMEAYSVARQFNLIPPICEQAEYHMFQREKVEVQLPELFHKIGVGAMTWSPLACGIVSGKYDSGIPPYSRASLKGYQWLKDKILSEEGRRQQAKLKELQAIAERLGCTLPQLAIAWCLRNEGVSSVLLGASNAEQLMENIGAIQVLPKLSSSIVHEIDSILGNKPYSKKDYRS
Alpha-2C adrenergic receptor (Homo sapiens), sequence (P18825 whole entry, looked up): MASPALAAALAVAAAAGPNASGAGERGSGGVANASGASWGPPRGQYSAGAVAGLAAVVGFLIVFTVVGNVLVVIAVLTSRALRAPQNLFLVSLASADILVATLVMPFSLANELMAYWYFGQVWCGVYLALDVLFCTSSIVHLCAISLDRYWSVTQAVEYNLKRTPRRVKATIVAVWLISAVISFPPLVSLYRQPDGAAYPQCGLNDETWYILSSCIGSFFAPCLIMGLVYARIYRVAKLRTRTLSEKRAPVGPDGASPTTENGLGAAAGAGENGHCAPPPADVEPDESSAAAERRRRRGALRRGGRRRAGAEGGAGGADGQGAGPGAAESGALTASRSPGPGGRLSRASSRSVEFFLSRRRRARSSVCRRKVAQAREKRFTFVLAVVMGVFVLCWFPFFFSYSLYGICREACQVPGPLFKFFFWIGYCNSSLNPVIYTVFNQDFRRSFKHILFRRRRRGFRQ

Structure (SMILES)	cell count [1]	inhibition [1]	inhibition of aggregation [2]	nuclei count [2]	inhibition [3]	nuclei count [3]	fluorescence slope [4]	NADPH fluorescence slope [5]	slope [6]	inhibition [7]	inhibition [8]
Cc1c(C(=O)NCc2ccccn2)sc2nc(-c3ccc(F)cc3)cn12	482	-5.5% (inactive)	-10% (inactive)	61.1%	10.9% (inactive)	104%	-0.502 (inactive)	1.3e-05 (inactive)	0.00621 (inactive)	17.6% (inactive)	-13.7% (inactive)
CC(=O)OC1CSc2nc3ccccc3n2C1 (centres undefined)	393	-9.6% (inactive)	6.2% (inactive)	99.9%	25.1% (inactive)	118%	-0.302 (inactive)	-5.5e-05 (inactive)	0.00459 (inactive)	7.55% (inactive)	13% (inactive)
CCC1CCCN1Cn1cnc2c([nH]c3ccc(OC)cc32)c1=O (centres undefined)	602	-7.6% (inactive)	3.4% (inactive)	108%	-53.1% (inactive)	86.2%	-0.396 (inactive)	-1.1e-05 (inactive)	0.0053 (inactive)	11.1% (inactive)	26.1% (inactive)
O=C1OC2(c3ccccc3)C3CCCC2C13	340	-1.1% (inactive)	7.7% (inactive)	94.1%	5.3% (inactive)	107%	-0.548 (inactive)	-7.3e-05 (inactive)	0.00538 (inactive)	16% (inactive)	15.6% (inactive)
CCOC(=O)Cc1csc(NC(=O)CSc2nnc(C)n2C)n1	585	3.3% (inactive)	17.4% (inactive)	101%	-8.1% (inactive)	108%	-0.448 (inactive)	-2.5e-05 (inactive)	0.00393 (inactive)	-24.8% (inactive)	-19.7% (inactive)
CCCCCOc1ccc(C2NC(=O)NC2=O)cc1 (centres undefined)	804	-5.5% (inactive)	-5.5% (inactive)	107%	-50.9% (inactive)	121%	-0.561 (inactive)	-4.1e-05 (inactive)	0.00708 (inactive)	-12.1% (inactive)	-2.6% (inactive)
CCCOC(=O)C1C2C=CC3(CN(c4cccc(Cl)c4)C(=O)C13)O2 (centres undefined)	743	-5.5% (inactive)	-3.6% (inactive)	95.4%	-55.3% (inactive)	116%	-0.491 (inactive)	1.7e-05 (inactive)	0.00748 (inactive)	12.8% (inactive)	28.1% (inactive)
c1ccc(-n2ncc3c(NCc4cccs4)ncnc32)cc1	338	-5.7% (inactive)	-6% (inactive)	94.4%	-3.7% (inactive)	118%	-0.415 (inactive)	-4.2e-05 (inactive)	0.00561 (inactive)	-19.7% (inactive)	-78.7% (inactive)
COCc1nnc(NC(=O)c2ccc(S(=O)(=O)N(C)c3ccccc3)cc2)o1	716	2.4% (inactive)	-2% (inactive)	116%	-21% (inactive)	107%	-0.575 (inactive)	1.3e-05 (inactive)	0.00656 (inactive)	13.8% (inactive)	7.35% (inactive)
CC(C)N(C(=O)CSc1nnc(NC(=O)C2CCC2)s1)C(C)C	599	-0.6% (inactive)	-7.3% (inactive)	86.3%	-108% (inactive)	110%	-0.466 (inactive)	2.4e-05 (inactive)	0.00479 (inactive)	17.8% (inactive)	25.1% (inactive)
Cc1cc2ccccc2c(=O)n1CC(=O)N(C)c1ccc(F)cc1	629	-4.7% (inactive)	-4.1% (inactive)	98%	-74.2% (inactive)	103%	-0.353 (inactive)	-5.6e-05 (inactive)	0.00579 (inactive)	2.03% (inactive)	9.91% (inactive)
CCOc1ccccc1OCC(=O)Nc1nnc(COC)s1	437	2.9% (inactive)	-3.9% (inactive)	106%	56.9% (inactive)	115%	-0.59 (inactive)	-3.4e-05 (inactive)	0.00402 (inactive)	-15.3% (inactive)	-12.6% (inactive)
CCOc1cc2[nH]c(=O)n(CCC(=O)NCCc3ccc(OC)c(OC)c3)c(=O)c2cc1OCC	313	-2.1% (inactive)	-0.3% (inactive)	103%	-19.2% (inactive)	122%	-0.514 (inactive)	2.8e-05 (inactive)	0.00653 (inactive)	8.69% (inactive)	16.7% (inactive)
COc1ccccc1S(=O)(=O)Cc1ccc(C(=O)NCCN2CCCCCC2)o1	522	13.4% (inactive)	15.2% (inactive)	91.6%	9% (inactive)	81.1%	-0.588 (inactive)	-3.5e-05 (inactive)	0.00667 (inactive)	11% (inactive)	39.3% (inactive)
